Test results from PubChem BioAssay (NCI).
About 79,000 compounds went through this panel and 15% of them were active in at least one assay; those are over-represented in the sample as a whole. Calls of active or inactive are those of the source. Cut-off read from the data, not from the text of the source: active = growth inhibition above about 70%; inactive = the rest.

Tests used:
[1] = NCI Yeast Anticancer Drug Screen. Data for the mec2-1 strain (AID 157); details: S. cerevisiae mec2-1 strain, hits give high values
Summary of the method: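 Mutant yeast (mec2-1) grown with compound; growth inhibition relative to vehicle control reported.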

[2] = NCI Yeast Anticancer Drug Screen. Data for the rad14 strain (AID 159);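 note: 0% = growth of vehicle-treated control cultures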; details: S. cerevisiae rad14 strain growth inhibition, hits give high values
Summary of the method: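 Readout: yeast growth inhibition, referenced to vehicle-only cultures. Strain bears a defined alteration in DNA damage repair.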

[3] = NCI Yeast Anticancer Drug Screen. Data for the sgs1 mgt1 strain (AID 161);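 note: 0% = growth of cultures given vehicle only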; details: S. cerevisiae sgs1 mgt1 strain, hits give high values
Summary of the method: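 Compounds are added to genetically altered yeast, and growth is compared with cultures given vehicle alone to give percent inhibition.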

[4] = NCI Yeast Anticancer Drug Screen. Data for the CLN2oe strain (AID 163);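 note: 0% = growth of vehicle-only control cultures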; details: S. cerevisiae CLN2oe strain, hits give high values
Summary of the method: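 Compounds are applied to yeast harbouring a defined cell-cycle control change; reduced growth compared with vehicle-treated controls gives the value.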

[5] = NCI Yeast Anticancer Drug Screen. Data for the cln2 rad14 strain (AID 165);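 note: 0% = growth equal to vehicle treated cultures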; details: S. cerevisiae cln2 rad14 strain, hits give high values
Summary of the method: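 Readout is yeast growth inhibition versus vehicle-treated controls, using a strain with cln2 and rad14 alterations exposed to compound.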

[6] = NCI Yeast Anticancer Drug Screen. Data for the bub3 strain (AID 167); details: S. cerevisiae bub3 mutant strain, hits give high values
Summary of the method: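 Part of a panel of yeast mutants defective in DNA damage repair or cell cycle regulation. Each strain is grown with compound, and inhibition is calculated relative to solvent-treated cultures.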

[7] = NCI Yeast Anticancer Drug Screen. Data for the wt2 strain (AID 169);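 note: 0% = growth of vehicle-treated yeast cultures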; details: S. cerevisiae wt2 strain growth inhibition, hits give high values
Summary of the method: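 Against vehicle-treated controls, the growth of yeast exposed to each compound was compared, and the inhibition was recorded.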

[8] = NCI Yeast Anticancer Drug Screen. Data for the mlh1 strain (AID 171);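 note: 0% = growth of vehicle-treated control cultures of the same strain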; details: S. cerevisiae mlh1 strain growth inhibition, hits give high values
Summary of the method: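 Measured: yeast growth. Reference: vehicle-treated controls. Organism: strain with a defined alteration affecting DNA damage repair or cell cycle control, treated with compound.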

[9] = NCI Yeast Anticancer Drug Screen. Data for the sgs1 strain (AID 173);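 note: 0% = growth of vehicle-only control cultures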; details: S. cerevisiae sgs1 mutant, hits give high values
Summary of the method: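 Each compound was added to cultures of the altered yeast strain. Growth was recorded, and inhibition was derived by comparison with vehicle controls.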

[10] = NCI Yeast Anticancer Drug Screen. Data for the mlh1 rad18 strain (AID 175); details: S. cerevisiae mlh1 rad18 strain growth inhibition, hits give high values
Summary of the method: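 Genetically defined yeast (DNA repair-deficient) exposed to compounds; growth inhibition determined relative to vehicle.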

[11] = NCI Yeast Anticancer Drug Screen. Data for the rad18 strain (AID 177); details: S. cerevisiae rad18 mutant growth inhibition, hits give high values
Summary of the method: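 Vehicle-treated cultures served as the baseline for scoring compound-induced growth inhibition in DNA-repair-mutant yeast.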

[12] = NCI Yeast Anticancer Drug Screen. Data for the wt1 strain (AID 149);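 note: 0% = growth of vehicle-treated wt1 cultures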; details: S. cerevisiae wt1 strain (SPY 50644) growth inhibition, hits give high values
Summary of the method: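 The wt1 strain was treated with compounds, and growth was compared with vehicle-treated cultures to give inhibition.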

[13] = NCI Yeast Anticancer Drug Screen. Data for the rad50EPP+ strain (AID 151);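 note: 0% = growth of vehicle-treated control cultures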; details: S. cerevisiae rad50 mutant strain, hits give high values
Summary of the method: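 Vehicle-normalised growth inhibition; rad50EPP+ yeast strain, altered in DNA damage repair, compound-treated.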

[14] = NCI Yeast Anticancer Drug Screen. Data for the mgt1 strain (AID 153); details: S. cerevisiae mgt1 mutant growth inhibition, hits give high values
Summary of the method: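 Vehicle-normalized growth inhibition is determined in mgt1 yeast, a strain selected for a defined alteration in DNA repair or cell cycle control.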

[15] = NCI Yeast Anticancer Drug Screen. Data for the rad50 strain (AID 155);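 note: 0% = growth of vehicle-only cultures of the same strain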; details: S. cerevisiae rad50 strain growth inhibition, hits give high values
Summary of the method: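 Cells are treated with compound, grown, and their growth is then scored against vehicle-only cultures of the same repair-deficient yeast strain.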

[16] = at 5.0 µM (retest, dose inferred, filed as 0.5)
[17] = at 50.0 µM (retest, dose inferred, filed as 5.0)

Measured: growth inhibition

Clc1ccc(C(c2ccc(Cl)cc2)N2CCNCC2)cc1
inactive: [2]; at 1.2 µM -36% | [2]; at 3.7 µM -30% | [2]; at 11.0 µM -41% | [3]; [16] -35% | [4]; at 1.2 µM -1% | [4]; at 3.7 µM -2% | [4]; at 11.0 µM 1% | [4]; at 33.0 µM 18% | [5]; [16] 61% | [6]; at 1.2 µM 1% | [6]; at 3.7 µM 3% | [6]; [16] 12% | [6]; at 11.0 µM 12% | [7]; at 1.2 µM -3% | [7]; at 3.7 µM -2% | [7]; at 11.0 µM -81% | [7]; at 33.0 µM 46% | [8]; at 1.2 µM -35% | [8]; at 3.7 µM -34% | [8]; at 11.0 µM -34% | [8]; at 33.0 µM 49% | [9]; at 1.2 µM -26% | [9]; at 3.7 µM -33% | [9]; at 11.0 µM -34% | [9]; at 33.0 µM 41% | [10]; [16] 45% | [11]; at 1.2 µM 3% | [11]; at 3.7 µM -7% | [11]; at 11.0 µM 4% | [11]; at 33.0 µM 65%
active: [1]; at 100.0 µM 98% | [2]; at 33.0 µM 71% | [2]; at 100.0 µM 98% | [3]; [17] 98% | [4]; at 100.0 µM 92% | [5]; [17] 88% | [6]; at 33.0 µM 71% | [6]; [17] 96% | [6]; at 100.0 µM 94% | [7]; at 100.0 µM 99% | [8]; at 100.0 µM 98% | [9]; at 100.0 µM 98% | [10]; [17] 96% | [10]; at 50.0 µM 92.3% | [11]; at 100.0 µM 98%

O=C(Nc1ccn(C2CC(O)C(COC(c3ccccc3)(c3ccccc3)c3ccccc3)O2)c(=O)n1)c1ccccc1 (stereo unspecified)
active: [12]; at 11.0 µM 94% | [12]; at 33.0 µM 94% | [12]; at 100.0 µM 89% | [14]; at 11.0 µM 81% | [14]; at 33.0 µM 82% | [14]; at 100.0 µM 79% | [15]; [16] 85% | [15]; at 11.0 µM 89% | [15]; at 33.0 µM 87% | [15]; [17] 94% | [15]; at 100.0 µM 83% | [1]; at 11.0 µM 91% | [1]; at 33.0 µM 91% | [1]; [17] 83% | [1]; at 50.0 µM 97.6% | [1]; at 100.0 µM 88% | [2]; at 11.0 µM 78% | [2]; at 33.0 µM 81% | [2]; at 100.0 µM 78% | [3]; [17] 94% | [4]; at 11.0 µM 96% | [4]; at 33.0 µM 94% | [4]; at 100.0 µM 92% | [5]; [16] 83% | [5]; [17] 96% | [5]; at 50.0 µM 92.8% | [6]; [16] 89% | [6]; at 11.0 µM 81% | [6]; at 33.0 µM 84% | [6]; [17] 95% | [6]; at 50.0 µM 81.5% | [6]; at 100.0 µM 82% | [7]; at 11.0 µM 81% | [7]; at 33.0 µM 84% | [7]; at 100.0 µM 79% | [8]; at 11.0 µM 74% | [8]; at 33.0 µM 79% | [8]; at 100.0 µM 74% | [9]; at 11.0 µM 84% | [9]; at 33.0 µM 85% | [9]; at 100.0 µM 79% | [10]; [16] 87% | [10]; [17] 95% | [10]; at 50.0 µM 94.8%
inactive: [12]; at 1.2 µM -40% | [12]; at 3.7 µM -22% | [13]; at 1.2 µM -26% | [13]; at 3.7 µM -10% | [13]; at 11.0 µM -9% | [13]; at 33.0 µM 10% | [13]; at 100.0 µM -15% | [14]; at 1.2 µM -22% | [14]; at 3.7 µM 14% | [15]; at 1.2 µM -44% | [15]; at 3.7 µM 20% | [15]; at 50.0 µM 43.2% | [1]; at 1.2 µM -43% | [1]; at 3.7 µM -1% | [1]; [16] 64% | [2]; at 1.2 µM -32% | [2]; at 3.7 µM 9% | [3]; [16] 50% | [3]; at 50.0 µM 37.6% | [4]; at 1.2 µM -15% | [4]; at 3.7 µM 36% | [6]; at 1.2 µM -34% | [6]; at 3.7 µM -11% | [7]; at 1.2 µM -15% | [7]; at 3.7 µM 1% | [8]; at 1.2 µM -43% | [8]; at 3.7 µM -19% | [9]; at 1.2 µM 6% | [9]; at 3.7 µM 3%

CCCCCCC(CCl)c1sc(-c2csc(CCNC(=O)OC(C)(C)C)n2)nc1C(=O)OC (stereo unspecified)
inactive: [12]; at 1.2 µM -1% | [12]; at 3.7 µM -4% | [12]; at 11.0 µM -5% | [12]; at 33.0 µM -5% | [12]; at 100.0 µM 30% | [13]; at 1.2 µM -1% | [13]; at 3.7 µM 1% | [13]; at 11.0 µM 2% | [13]; at 33.0 µM 4% | [13]; at 100.0 µM 19% | [14]; at 1.2 µM -1% | [14]; at 3.7 µM -3% | [14]; at 11.0 µM -6% | [14]; at 33.0 µM 2% | [15]; at 1.2 µM -1% | [15]; at 3.7 µM 1% | [15]; [16] -23% | [15]; at 11.0 µM 5% | [15]; at 33.0 µM 24% | [15]; [17] 11% | [15]; at 50.0 µM -2.85% | [1]; at 1.2 µM 0% | [1]; at 3.7 µM -3% | [1]; [16] -11% | [1]; at 11.0 µM 0% | [1]; at 33.0 µM 6% | [1]; [17] 39% | [1]; at 50.0 µM 30.1% | [2]; at 1.2 µM 0% | [2]; at 3.7 µM 1% | [2]; at 11.0 µM 6% | [2]; at 33.0 µM 23% | [3]; [16] 17% | [3]; [17] 27% | [3]; at 50.0 µM -13.5% | [4]; at 1.2 µM -3% | [4]; at 3.7 µM -2% | [4]; at 11.0 µM -9% | [4]; at 33.0 µM -10% | [4]; at 100.0 µM 66% | [5]; [16] 47% | [5]; [17] -2% | [5]; at 50.0 µM -42.5% | [6]; at 1.2 µM -1% | [6]; at 3.7 µM 0% | [6]; [16] -21% | [6]; at 11.0 µM 2% | [6]; at 33.0 µM 8% | [6]; [17] 47% | [6]; at 50.0 µM 9.85% | [7]; at 1.2 µM -3% | [7]; at 3.7 µM -5% | [7]; at 11.0 µM -5% | [7]; at 33.0 µM -6% | [8]; at 1.2 µM -3% | [8]; at 3.7 µM -2% | [8]; at 11.0 µM -4% | [8]; at 33.0 µM -1% | [9]; at 1.2 µM -2% | [9]; at 3.7 µM 0% | [9]; at 11.0 µM 1% | [9]; at 33.0 µM 14% | [10]; [16] -15% | [10]; at 50.0 µM 43.5%
active: [14]; at 100.0 µM 98% | [15]; at 100.0 µM 97% | [1]; at 100.0 µM 96% | [2]; at 100.0 µM 97% | [6]; at 100.0 µM 94% | [7]; at 100.0 µM 97% | [8]; at 100.0 µM 97% | [9]; at 100.0 µM 97% | [10]; [17] 88%
